Screening results as filed in PubChem.
An excerpt weighted towards active compounds, which were near 2.6% of everything screened.
PABP polyA inh: blocks human PABP binding to poly(A) RNA; hit rate 1% among 290,000; calls only at 35 µM; P11940; fluorescence polarization;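 also: calls also rest on retests at 20 µM and on dose response follow-up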
eIF4H FP inh: inhibitors of RNA binding by human eIF4H; AID 2012; Q15056; eIF4H fluorescence polarization binding assay; hit rate 0.94% among 290,000; inhibition, % at 35 µM;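 also: calls also rest on retests at 20 µM and on dose response follow-up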
AI-2 QS mod: modulators of Vibrio harveyi AI-2 quorum sensing system; Vibrio harveyi JMH597 AI-2 luminescence/OD600 ratio, 9 h; active compounds read low; strain lacks LuxN and CqsS sensors; 0 = neutral-control median; activity change, % at 7.5 µM; hit rate 0.4% among 300,000; in the data active = activity change below about -75%, passing the limit was not always enough; inconclusive = no clear call, values can overlap the other calls;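 also: luminescence divided by OD600 gain over 9 h not by final OD600 alone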
PHOSPHO1 inh: inhibitors of human PHOSPHO1 phosphatase; recombinant PHOSPHO1, absorbance phosphatase assay; inhibition, % at 13.3 µM; hit rate 1.1% among 290,000; in the data active = inhibition above about 60%
ABCB6 inh 2: human ABCB6 transporter inhibition. K562-ABCB6 porphyrin accumulation, flow cytometry, 1 h; active compounds read low. AID 602162. fluorescence ratio to DMSO, % at 10 µM. hit rate 0.19% among 360,000;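 active = fluorescence ratio to DMSO below 75%, the collection mean minus 3 SD; inconclusive = too few cells collected in the well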;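 also: signal is porphyrin accumulated inside mitochondria; lower ratio means ABCB6 inhibition with less porphyrin fluorescence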
Target sequence (Q9NP58 whole entry, looked up): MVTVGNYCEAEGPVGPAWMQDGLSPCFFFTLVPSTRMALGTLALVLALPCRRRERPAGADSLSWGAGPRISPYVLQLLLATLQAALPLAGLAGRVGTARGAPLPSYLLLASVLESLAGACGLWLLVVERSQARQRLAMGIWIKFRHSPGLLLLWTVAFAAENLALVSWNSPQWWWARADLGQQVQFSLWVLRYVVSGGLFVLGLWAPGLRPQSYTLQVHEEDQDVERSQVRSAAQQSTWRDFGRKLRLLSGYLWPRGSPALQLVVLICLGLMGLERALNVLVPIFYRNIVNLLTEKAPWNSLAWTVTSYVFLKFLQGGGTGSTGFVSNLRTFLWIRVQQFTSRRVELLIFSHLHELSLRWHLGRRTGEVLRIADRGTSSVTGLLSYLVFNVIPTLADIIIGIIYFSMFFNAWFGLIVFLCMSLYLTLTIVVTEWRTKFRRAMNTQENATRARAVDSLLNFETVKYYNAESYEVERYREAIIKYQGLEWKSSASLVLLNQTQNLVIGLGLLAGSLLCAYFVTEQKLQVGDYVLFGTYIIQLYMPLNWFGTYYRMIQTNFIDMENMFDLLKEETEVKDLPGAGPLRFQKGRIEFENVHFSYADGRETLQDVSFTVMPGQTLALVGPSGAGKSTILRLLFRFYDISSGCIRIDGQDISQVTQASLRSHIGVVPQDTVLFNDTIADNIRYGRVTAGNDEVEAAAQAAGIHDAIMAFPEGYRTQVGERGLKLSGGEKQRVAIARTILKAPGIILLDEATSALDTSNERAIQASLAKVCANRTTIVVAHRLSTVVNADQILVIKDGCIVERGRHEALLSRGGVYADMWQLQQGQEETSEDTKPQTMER
PABP1 MLLE inh: inhibitors of microRNA-mediated deadenylation, human PABP1 MLLE binding. GST-MLLE / FITC-PAM2 fluorescence polarization. inhibition, % at 20 µM. hit rate 0.36% among 360,000. AID 588489; in the data active = inhibition above about 35%, passing the limit was not always enough
ABCB6 inh CP1: inhibitors of human ABC transporter ABCB6; shares compounds with ABCB6 inh 2; K562-ABCB6 porphyrin accumulation, flow cytometry, 1 h; active compounds read low; ratio response (% of DMSO), % at 10 µM; 700 tested, under 10 active; AID 602430;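 active = repeat-averaged ratio response below 75% of DMSO, the collection mean minus 3 SD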;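 also: median porphyrin fluorescence at 575 nm with 488 nm excitation from mitochondria; lower ratio means less porphyrin signal so ABCB6 inhibition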
Of the large screens only hits and unclear results are named; the others gave an inactive call (follow-up assays come after a bar, where shown). Unless noted, no rule for the calls is given here.

Cn1c(=O)c2c(ncn2CC(=O)N(Cc2ccccc2)c2ccccn2)n(C)c1=O	ABCB6 inh 2 71 | ABCB6 inh CP1 inactive
CCCCCN(C(=O)CCC(=O)OCc1cc(C)ccc1C)c1c(N)n(CCCC)c(=O)[nH]c1=O	none (no result: PABP polyA inh, eIF4H FP inh, PHOSPHO1 inh) | ABCB6 inh CP1 inactive
CC(Oc1ccc2c3c(c(=O)oc2c1)CCCC3)C(=O)NCc1cccnc1 (centres undefined)	ABCB6 inh 2 58 (no result: PABP polyA inh, eIF4H FP inh) | ABCB6 inh CP1 inactive
Cc1cc(C)nc(NS(=O)(=O)c2cccs2)c1	ABCB6 inh 2 69 | ABCB6 inh CP1 inactive
CCC(=O)Nc1ccc(N2CCN(C(=O)c3ccccc3C)CC2)cc1	ABCB6 inh 2 65 | ABCB6 inh CP1 inactive
O=C(Nc1cccc(OC(F)(F)F)c1)C1Cc2c(-c3ccc4c(c3)OCO4)ccnc2O1 (centres undefined)	none (no result: PABP polyA inh, eIF4H FP inh, AI-2 QS mod, PHOSPHO1 inh) | ABCB6 inh CP1 inactive
CCOc1ccc(S(=O)(=O)N2CCN(C(=O)c3cc(S(=O)(=O)N4CCOCC4)ccc3C)CC2)cc1	ABCB6 inh 2 68 (no result: PABP polyA inh, eIF4H FP inh, AI-2 QS mod, PHOSPHO1 inh) | ABCB6 inh CP1 inactive
O=C(Nc1nnc(-c2ccccc2)o1)c1cc(Cl)sc1Cl	ABCB6 inh 2 69 | ABCB6 inh CP1 inactive
COc1cc(F)ccc1-c1csc(C(NC(C)=O)c2ccc(F)c(F)c2)n1 (centres undefined)	none (no result: PABP polyA inh, eIF4H FP inh, AI-2 QS mod, PHOSPHO1 inh)
CC(=O)c1ccc(NC(=O)CCCCCn2nnc3ccccc3c2=O)cc1	none (no result: PHOSPHO1 inh)
CCN1C(=O)CSc2ccc(C(=O)NCc3ccco3)cc21	ABCB6 inh 2 53 | ABCB6 inh CP1 inactive
C/C(=N\NC(=S)NCCc1ccccc1)c1ccc(Cl)cc1Cl	none
CCOc1ccc(CCNC(=O)COC(=O)c2[nH]c(C)c(C(C)=O)c2C)cc1OCC	none (no result: PABP polyA inh, eIF4H FP inh, AI-2 QS mod, PHOSPHO1 inh)
CCn1cc([N+](=O)[O-])c(C(=O)N2N=C3/C(=C/c4cccs4)CCCC3C2c2cccs2)n1 (centres undefined)	ABCB6 inh 2 66 | ABCB6 inh CP1 inactive
O=C(c1ccccc1)N1CCN=C1c1ccccc1	none
CCN(CC)c1ccc(/C=N/Nc2cccc(C)c2)c(O)c1	none
CSCCC(NC(N)=O)C(=O)N(C)CC(=O)Nc1cc(C)ccc1C (centres undefined)	ABCB6 inh 2 69 | ABCB6 inh CP1 inactive
CCCCCN(C(=O)CCC(=O)OCC(=O)Nc1cccc(CC)c1)c1c(N)n(CCCC)c(=O)[nH]c1=O	ABCB6 inh 2 74 (no result: PABP polyA inh, eIF4H FP inh, PHOSPHO1 inh) | ABCB6 inh CP1 inactive
CC1CCN(C(=O)c2ccc(NC(=O)c3cccs3)cc2)CC1	ABCB6 inh 2 53 | ABCB6 inh CP1 inactive
CC1(OC(=O)C2CCCC2)C(=O)C=C2C=C(c3ccsc3)N(Cc3ccccc3)C=C2C1=O (centres undefined)	none
Cc1ccc(-c2cc(C(F)(F)F)c(C#N)c(SCCC#N)n2)o1	ABCB6 inh 2 71 | ABCB6 inh CP1 inactive
CC1CCN(C(=O)c2ccccc2NC(=O)Nc2ccccc2)CC1	ABCB6 inh 2 11 | ABCB6 inh CP1 inactive
CCN1CCN(C(=O)c2ccc3c(=O)n(Cc4ccccc4OC)c(=S)[nH]c3c2)CC1	ABCB6 inh 2 69 | ABCB6 inh CP1 inactive
COc1ccc(CCNC(=O)c2nc(-c3cccs3)no2)cc1OC	none
C#CCNC(=O)C[C@@H]1C[C@@]2(C(=O)OCC)CCC=C2N(Cc2ccc(Cl)cc2Cl)C1=O	none (no result: PABP polyA inh, eIF4H FP inh, AI-2 QS mod, PHOSPHO1 inh, PABP1 MLLE inh)
COc1ccc(N2CCN(C(=O)CCCCCn3c(=S)[nH]c4ccc(N5CCOCC5)cc4c3=O)CC2)cc1	ABCB6 inh 2 73 (no result: PABP polyA inh, eIF4H FP inh, AI-2 QS mod, PHOSPHO1 inh) | ABCB6 inh CP1 inactive
Cc1ccc(-c2nc3s/c(=C\c4ccco4)c(=O)n3n2)cc1	PABP polyA inh active, eIF4H FP inh 82, PHOSPHO1 inh 95, ABCB6 inh 2 70 | ABCB6 inh CP1 inactive
Cc1ccc(Cc2c(C)[nH]c(=S)[nH]c2=O)cc1	none
O=C(c1ccccc1)C(C(=O)N1CCc2ccccc2C1)n1ccccc1=O (centres undefined)	ABCB6 inh 2 73 | ABCB6 inh CP1 inactive
CCOCCCNC(=O)CCc1nnc2ccc(N3CCCCC3)nn12	none (no result: PHOSPHO1 inh) | ABCB6 inh CP1 inactive
Cc1ccc(Nc2nc(-c3cccnc3)nc3ccccc23)cc1	ABCB6 inh 2 71 | ABCB6 inh CP1 inactive
Cc1cnc(C(=O)OCc2ccc(Br)cc2)cn1	ABCB6 inh 2 73 | ABCB6 inh CP1 inactive
COc1ccc(C(=O)N2CCN=C2c2ccccc2)cc1OC	ABCB6 inh 2 73 | ABCB6 inh CP1 inactive
O=C(CSc1nnc2c(Cl)cc(C(F)(F)F)cn12)N(Cc1ccccc1)Cc1ccccc1	ABCB6 inh 2 74 | ABCB6 inh CP1 inactive
O=C(Nc1cccc(Oc2ccccc2)c1)C1Cc2c(-c3ccc4c(c3)OCO4)ccnc2O1 (centres undefined)	none (no result: PABP polyA inh, eIF4H FP inh, AI-2 QS mod, PHOSPHO1 inh) | ABCB6 inh CP1 inactive
CCCCCN(C(=O)CCC(=O)OCC(=O)NCCc1ccccc1)c1c(N)n(CCCC)c(=O)[nH]c1=O	none (no result: PABP polyA inh, eIF4H FP inh, AI-2 QS mod, PHOSPHO1 inh) | ABCB6 inh CP1 inactive
Cc1ccc(CC2CC(=O)N(CCc3ccc4c(c3)OCO4)C2=O)cc1 (centres undefined)	ABCB6 inh 2 74 | ABCB6 inh CP1 inactive
Cc1ccc2nc(SCC(=O)N(C)C3CCS(=O)(=O)C3)[nH]c2c1 (centres undefined)	none (no result: PABP polyA inh, eIF4H FP inh, AI-2 QS mod, PHOSPHO1 inh)
CC(=O)Nc1cccc(-c2ccnc3c2CC(C)(C(=O)Nc2ccc(Cl)c(C(F)(F)F)c2)O3)c1 (centres undefined)	none (no result: PABP polyA inh, eIF4H FP inh, AI-2 QS mod, PHOSPHO1 inh)
COc1cc(CNc2ncnc3c2ncn3[C@H]2CN(Cc3ccc(Cl)cc3)C[C@@H](CO)O2)cc(OC)c1OC	none (no result: PABP polyA inh, eIF4H FP inh, AI-2 QS mod, PHOSPHO1 inh)
CC(C)c1cc(NCCOCCO)n2c(nc3ccccc32)c1C#N	ABCB6 inh 2 73 | ABCB6 inh CP1 inactive
COc1ccc(N(CC(=O)NC(C)C)S(=O)(=O)c2ccc(NC(C)=O)cc2)cc1	ABCB6 inh 2 69 | ABCB6 inh CP1 inactive
CSC(=NS(=O)(=O)c1ccccc1)NNC(=O)c1c(-c2c(Cl)cccc2Cl)noc1C	none (no result: PABP polyA inh, eIF4H FP inh, AI-2 QS mod, PHOSPHO1 inh)
CC(C)(C)c1ccc(C2(C)NC(=O)N(CC(=O)Nc3ccc4c(c3)OCO4)C2=O)cc1 (centres undefined)	none
CCOc1ccc(-c2cc(C(=O)Nc3ccc(C)c(NS(C)(=O)=O)c3)[nH]n2)c(C)c1	none (no result: PABP polyA inh, eIF4H FP inh, AI-2 QS mod, PHOSPHO1 inh)
CCc1ccc(CNC(=O)C2Cc3cc(S(=O)(=O)N4CCCC4)ccc3N2C(C)=O)cc1 (centres undefined)	ABCB6 inh 2 5.0 | ABCB6 inh CP1 inactive
COc1cccc(-c2nc(NC(C)C)c3ccccc3n2)c1O	ABCB6 inh 2 49 | ABCB6 inh CP1 inactive
CCC/C=C/c1ccc(CN2C(CC(C)C)C(=O)N(Cc3cn(CCOCOC)nn3)CCS2(=O)=O)cc1 (centres undefined)	none (no result: PABP polyA inh, eIF4H FP inh, AI-2 QS mod, PHOSPHO1 inh)
CCOC(=O)C(C)NC(=O)CCc1nnc2ccc(N3CCCCC3)nn12 (centres undefined)	none | ABCB6 inh CP1 inactive
COC(=O)C1=C(C)NC(=O)C1(Nc1nccs1)C(F)(F)F (centres undefined)	none
C=CCSC1=N/C(=C\c2sccc2C)C(=O)S1	none
COc1ccc(NC(=O)CCCCCn2nnc3ccccc3c2=O)cc1OC	none
